From PubChem BioAssay
The source made the active and inactive calls. No rule for the calls is given here.

Each molecule was assayed against Pantothenate synthetase (Mycobacterium tuberculosis (strain ATCC 25618 / H37Rv)) (UniProt P9WIL5) (assay: Coupled enzyme confirmation of inhibitors against recombinant Mtb PanC (AID 375;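 also: 0% = full reaction with vehicle and 100% = no enzyme background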)). Conditions: coupled enzyme assay; at 10 µM, stronger effect = higher value.
Sequence of Pantothenate synthetase (Mycobacterium tuberculosis (strain ATCC 25618 / H37Rv)) (P9WIL5 whole entry, looked up): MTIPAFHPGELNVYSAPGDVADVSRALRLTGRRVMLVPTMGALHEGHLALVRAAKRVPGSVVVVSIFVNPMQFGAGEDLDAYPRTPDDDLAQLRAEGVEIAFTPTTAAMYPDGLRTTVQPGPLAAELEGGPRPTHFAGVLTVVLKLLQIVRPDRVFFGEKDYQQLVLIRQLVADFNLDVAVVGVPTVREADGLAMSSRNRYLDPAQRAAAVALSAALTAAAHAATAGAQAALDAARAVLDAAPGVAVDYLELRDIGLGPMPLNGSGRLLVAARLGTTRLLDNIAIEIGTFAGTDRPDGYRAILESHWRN
`Cc1ccc(N(Cc2ccco2)C(=O)c2cccc(S(=O)(=O)N(C)C)c2)cc1` was tested, and the inhibition was 5% (inactive). In the case of `O=C(NC1CCCC1)c1ccc2nc[nH]c2c1`, the inhibition is reported as 0% (inactive). `Cc1occc1C(=O)Nc1cccc2ccccc12` was tested, and the inhibition was 0% (inactive). In the case of `CN(CC(=O)N1CCCc2c1c(=O)oc1ccc(O)cc21)Cc1ccccc1`, the inhibition is reported as 0% (inactive). For `O=C(c1cnc2n(c1=O)CCS2)N(C1CCCCC1)C1CCCCC1`, the inhibition was 0% (inactive). In the case of `CCCN1Cc2cccc(C(=O)NCc3cccs3)c2C1=O`, the inhibition is reported as 0% (inactive). With `Cc1ccsc1C(C(=O)NC1CCCCC1)N(C(=O)Cc1cccs1)C1CC1` (stereo not given) the inhibition was 0% (inactive). With `COc1cc(S(=O)(=O)NC2CCCCC2C)ccc1Cl` (stereo not given) the inhibition was 0% (inactive). `C=CCSc1nnc(-c2ccc(Cl)cc2Cl)o1` was tested, and the inhibition was 5% (inactive). With `COc1ccc(S(=O)(=O)N(CC(=O)N2CCN(c3ccccc3OC)CC2)c2ccccc2)cc1` the inhibition was 0% (inactive). With `Oc1ccc(N2CCN(C(c3ccncc3)c3nnnn3C3CCCC3)CC2)cc1` (stereo not given) the inhibition was 11% (inactive). In the case of `Cc1nnc(SCC(=O)N2CCC(C(=O)Nc3nccs3)CC2)n1Cc1ccccc1`, the inhibition is reported as 0% (inactive). With `CC(=O)c1cccc(S(=O)(=O)N2CCC(n3nnc4cc(F)ccc43)CC2)c1` the inhibition was 0% (inactive). With `CC(=O)Nc1ccc(OC(=O)c2cccnc2)cc1` the inhibition was 0% (inactive). With `O=C(NCCc1cccc(Cl)c1)c1cccnc1` the inhibition was 12% (inactive). With `CCC1CCCCN1S(=O)(=O)c1ccc(C(=O)Nc2nnc(-c3cccs3)o2)cc1` (stereo not given) the inhibition was 2% (inactive). In the case of `O=C(O)C1CC(=O)N(c2ccc(OCc3c(F)cccc3Cl)cc2)C1` (stereo not given), the inhibition is reported as 2% (inactive). In the case of `CCOc1ccc(NC(=O)CSc2nc3cccnc3n2CC)cc1`, the inhibition is reported as 0% (inactive). With `CC(C(=O)NC(=O)NC1CCCCC1)N1CCN(c2ccccn2)CC1` (stereo not given) the inhibition was 0% (inactive). In the case of `Cc1oc2cc3c(C(=O)OCCN(C)C)c(C)oc3cc2c1C(=O)OCCN(C)C`, the inhibition is reported as 0% (inactive). In the case of `COc1ccc(OCC(=O)N2CCN(C(=O)c3cccs3)CC2)cc1`, the inhibition is reported as 5% (inactive). With `O=C1c2ccccc2C(Nc2ccc(-c3nc4ccccc4[nH]3)cc2)N1Cc1ccco1` (stereo not given) the inhibition was 5% (inactive). With `O=C(NO)c1ccccc1O` the inhibition was 0% (inactive). `CN(C)S(=O)(=O)N1CCN(C(=O)N(c2ccccc2)c2ccccc2)CC1` was tested, and the inhibition was 0% (inactive). In the case of `CC(C)N(C=O)C1(C(=O)NC2CCCCC2)CCCCC1`, the inhibition is reported as 4% (inactive). With `CCN(CC)C(=O)c1ccc(NS(=O)(=O)c2ccccc2)cc1` the inhibition was 0% (inactive). In the case of `CC(=O)N(C(C)=O)c1c(C#N)c(C)n(-c2ccccc2)c1C(=O)c1ccccc1`, the inhibition is reported as 0% (inactive). `CCOC(=O)C(NC(=O)CC)(Nc1ccc(S(=O)(=O)Nc2onc(C)c2C)cc1)C(F)(F)F` (stereo not given) was tested, and the inhibition was 0% (inactive). In the case of `CCOC(=O)c1cc(C(C)(C)C)oc1CN`, the inhibition is reported as 0% (inactive). With `CC(NC(=O)Nc1nccs1)(C(F)(F)F)C(F)(F)F` the inhibition was 5% (inactive). For `CNC(=O)CC(C(=O)O)c1ccc(OCC(C)C)cc1` (stereo not given), the inhibition was 1% (inactive). In the case of `Cc1ccc2[nH]c3c(=O)n(CCCN4CCN(C)CC4)cnc3c2c1`, the inhibition is reported as 4% (inactive). `CS(=O)(=O)Nc1ccc([N+](=O)[O-])cc1Oc1ccccc1` was tested, and the inhibition was 0% (inactive). `CCN(CCCc1ccccc1)CCCc1ccccc1` was tested, and the inhibition was 0% (inactive). `CC1=C(C(=O)OC(C)C)C(C2CC=CCC2)NC(=O)N1` (stereo not given) was tested, and the inhibition was 6% (inactive). `Cn1cnnc1SCC(=O)NCc1cccc(C(F)(F)F)c1` was tested, and the inhibition was 0% (inactive). With `COC(=O)c1c(N)n(-c2cc(OC)cc(OC)c2)c2nc3ccccc3nc12` the inhibition was 1% (inactive). `CCCn1nc(NC(=O)c2cccs2)c2cc3cc(OC)ccc3nc21` was tested, and the inhibition was 0% (inactive). `CCN(C(=O)Cc1c(C(=O)O)[nH]c2ccccc12)c1cc(OC)ccc1OC` was tested, and the inhibition was 0% (inactive). In the case of `CCOc1ccc(NC(=O)CN2C(=O)C3CCCN3C2=O)cc1` (stereo not given), the inhibition is reported as 0% (inactive).
